Screening results as filed in PubChem.
PfHsp40 yeast: compounds rescuing yeast from Plasmodium falciparum HSP40 toxicity | S. cerevisiae expressing PfHsp40, growth rescue, ATP luminescence | growth rescue, % at 12.5 µM | actives 0.68% (n = 340,000); in the data active = growth rescue above about 28%, passing the limit was not always enough;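 note: yeast W303a lacking pdr1 and pdr3 grown in galactose medium; growth measured after three days at 30 °C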
DUSP3 inh: inhibitors of human VHR1 phosphatase (DUSP3); P51452; recombinant VHR phosphatase, pNPP absorbance; inhibition, % at 13.3 µM; actives 0.52% (n = 290,000); in the data active = inhibition above about 50%
Target sequence (P51452 whole entry, looked up): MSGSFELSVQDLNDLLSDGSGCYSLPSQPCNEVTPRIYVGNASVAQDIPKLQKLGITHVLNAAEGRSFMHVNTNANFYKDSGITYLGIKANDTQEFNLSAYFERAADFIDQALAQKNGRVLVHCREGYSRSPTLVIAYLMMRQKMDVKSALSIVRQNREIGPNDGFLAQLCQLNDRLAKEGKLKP
PrPC TRFRET: reduces human prion protein on the cell surface | cell surface PrPC, TR-FRET read-out | inhibition, % at 13.8 µM | actives 0.43% (n = 370,000) | AID 720596; in the data active = inhibition above about 24%; note: 0% = median of the test wells and 100% = reference compound wells
MazEF act: increases E. coli MazEF RNase cleavage of RNA; FAM/BHQ RNA-DNA oligo cleavage fluorescence, 5 h; AID 504720; activation, % at 20 µM; actives 0.32% (n = 350,000); P0AE70; in the data active = activation above about 50%
Target sequence (P0AE70 whole entry, looked up): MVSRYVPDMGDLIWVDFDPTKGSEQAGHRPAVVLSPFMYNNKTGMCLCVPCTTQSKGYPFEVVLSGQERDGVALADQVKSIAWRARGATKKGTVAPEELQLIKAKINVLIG
PrP 5UTR inh: inhibition of PrP 5' UTR reporter expression; inhibition, % (no concentration beside the values); actives 0.35% (n = 340,000); cell-based PrP 5' UTR mRNA reporter, plate reader; in the data active = inhibition above about 52%; note: 0 = median of the neutral control wells
BJeLR viability: kills HRASV12-expressing BJeLR cells; actives 0.17% (n = 300,000); BJeLR (HRASV12) viability, CellTiter-Glo ATP luminescence, 48 h; inhibition, % (test concentration not listed); in the data active = inhibition above about 50%
An asterisk follows results filed as active; . = not tested or not shown. The list is not random: actives were taken first. Their share in the collection is about 2.1%.

SMILES	PfHsp40 yeast	DUSP3 inh	PrPC TRFRET	MazEF act	PrP 5UTR inh	BJeLR viability
CNC(=O)COC(=O)/C=C/c1ccc(F)cc1	-1	8	0	-5	-9	-18
Cc1cc(C)n(/N=C/c2ccc(C(C)C)cc2)c(=O)c1C#N	-2	51*	-6	-4	-23	6
CC(C)C[C@H]1CN(CCCC[C@H]2CNC(=O)C(=O)N2Cc2ccccc2)C(=O)C(=O)N1Cc1ccccc1	.	.	4	.	.	.
CN(C)CCNC(=O)c1onc(CSc2ccc(F)cc2)c1C(=O)NCCN(C)C	34*	22	7	3	-33	6
S=C(NCc1ccc2c(c1)OCO2)Nc1ccc(-c2nc3ccccc3[nH]2)cc1	1	1	3	50*	-17	8
Cc1nc2ccc(S(=O)(=O)NCC(=O)N(C)Cc3ccccc3Cl)cc2s1	.	.	4	.	.	.
COc1ccc(N(C(=O)c2cccnc2)S(=O)(=O)c2ccc(F)cc2)cc1	0	53*	-1	4	3	2
N#C/C(=C\c1ccccc1)C(=O)NC1CC1	0	53*	4	4	-9	-2
COc1cc(C2C(C#N)=C(N)Oc3cc(N(C)C)ccc32)cc2c1OCO2 (configuration not stated)	2	17	5	64*	-2	46
N#C/C(=C\c1cccs1)C(=O)c1ccccc1Cl	.	18	10	-3	.	63*
Nc1c(C(=O)NCc2ccc3c(c2)OCO3)nnn1CC(=O)Nc1ccc(Br)cc1	-1	-17	-1	90*	-18	8
COc1cccc(NC(=O)[C@H](CC(C)C)NC(=O)[C@@H]2Cc3ccccc3CN2)c1	1	-9	9	8	-19	-1
C=CCc1ccc(O)c(-c2ccc(O)c(CC=C)c2)c1	233*	-6	-13	-7	-22	0
O=S(=O)(NCCSCc1ccc(Cl)c(Cl)c1)c1ccc2c(c1)OCCO2	42*	.	-3	-11	-29	-5
O=C(Nc1cccc(S(=O)(=O)Nc2ccc(Cl)cc2)c1)c1ccc(Cl)nc1	0	13	29*	5	-10	16
CN(C)c1ccc(C(=S)Nc2ccccc2)cc1	0	-2	9	-5	22	3
CCN(CC)C(=O)c1ccc(NC(=O)Nc2ccccc2F)cc1	-3	17	4	10	44	55*
CC(C)(C)C(=O)/C(=C/c1ccc(Cl)cc1)n1cncn1	1	-11	-1	3	-2	15
CCNC(=S)NCCN1CCCCC1	0	4	-3	123*	-8	-5
O=S1(=O)CC2c3ccccc3CN2CN1C1CCCC1 (configuration not stated)	.	.	3	.	.	.
CCc1ccc(NC(=O)CSc2ccc(-c3ccccn3)nn2)cc1	305*	-13	-1	-9	2	-14
Cc1ccc(N=c2oc3cc(O)ccc3cc2C(N)=O)cc1	33*	12	-8	-8	-20	7
Cc1cc(C)c2c(N=NN(C)C)[nH]nc2n1	68*	10	-7	-1	-17	-4
O=C(CNC(=O)c1cccc(F)c1)OCC(=O)N1CCCCC1	-1	51*	-1	-3	-42	1
S=C(NCc1ccccc1)Nc1ccncc1	-1	53*	7	4	-20	8
SMILES	PfHsp40 yeast	DUSP3 inh	PrPC TRFRET	MazEF act	PrP 5UTR inh	BJeLR viability
Cc1ccccc1/C=N/Nc1nc2ccccc2[nH]1	.	-5	-1	0	-44	10
O=C(NCCc1cn2ccccc2n1)c1cc(COc2c(F)cccc2F)on1	3	30	-2	24	-14	-2
CO[C@@H]1[C@@H](OC(N)=O)[C@@H](O)[C@H](Oc2ccc3c(O)c(NC(=O)c4ccc(O)c(CC=C(C)C)c4)c(=O)oc3c2C)OC1(C)C	.	.	7	.	.	.
COC(=O)CCN(Cc1cc(OC)ccc1OC)S(=O)(=O)c1ccccc1Br	1	.	10	2	3	.
O=C1NC2C(=CC(O)C(O)C2O)c2cc3c(cc21)OCO3 (configuration not stated)	0	.	91*	5	3	.
O=C(Cc1csc(-c2cccc(F)c2)n1)Nc1cccc(S(=O)(=O)NC2=NCCC2)c1	.	.	-6	-3	.	.
Cc1ccc(S(=O)(=O)c2nnn3c2nc(Nc2cccc(C)c2)c2ccccc23)cc1	0	0	-4	15	5	-15
N#Cc1ccc(COC(=O)c2cccnc2Cl)cc1	-1	59*	4	6	-7	5
CC(Oc1cccc(Cl)c1)C(=O)Nc1cc(S(=O)(=O)N2CCCCC2)ccc1N1CCOCC1 (configuration not stated)	-1	.	9	-6	-33	9
O=S(=O)(CCc1ccccc1)CS(=O)(=O)CCc1ccccc1	0	.	-7	-15	1	.
CN(C)c1ccc(C=c2c3ccccc3n3c2c2c([n+]3C)CCCC2)cc1	300*	.	-38	-13	4	.
CNc1ncc(C(=O)c2ccc(Cl)c(Cl)c2)s1	1	33	6	-5	-56	-5
COc1ccc(C2C(C#N)=C(N)SC(N)=C2C#N)cc1OC	-2	13	59*	-109	-20	8
CCC(=O)N1CCN(c2ccc(NC(=O)c3ccc4c(c3)OCO4)cc2)CC1	1	3	12	7	-25	-9
Cc1ccn2c(NC3CCCCC3)c(-c3cccc(-c4cccc(Cl)c4)c3)nc2c1	132*	.	1	-31	-22	-6
Oc1ccc(CNc2cccnc2)c2cccnc12	.	.	3	.	.	.
O=C(C=Cc1ccco1)c1ccc2ccccc2c1	1	.	5	-5	-110	.
CC(=O)N1C[C@@H](CN2C(=O)CCC2=O)[C@@H]2C[C@H]1c1ccccc1N2C	.	.	2	.	.	.
Cc1ccc(OCc2cc(C(=O)NC(C)Cc3cccc(C)n3)no2)cn1 (configuration not stated)	0	10	1	6	-27	-16
O=C(NNC(=O)c1cc2cc(Br)ccc2oc1=O)c1ccc(O)cc1O	1	60*	2	9	-18	-1
COc1ccc(CC(=O)Nc2cccc(/C(C)=N/NC(=O)C3(C)CC3(Br)Br)c2)cc1 (configuration not stated)	0	2	3	-3	-28	10
Cc1ccc(C#N)c(SCc2cccc(Br)c2)n1	7	.	-4	-7	-27	-6
